Experimental findings from ChEMBL document CHEMBL1157539, “Thousands of chemical starting points for antimalarial lead identification” (Nature, 2010) are described below.

As usually defined, the Inhibition is the percentage by which the read-out fell short of the control.

What all share (format): functional
Assay [1] deals with Plasmodium falciparum. The experiment in a line: GSK_TCMDC: Inhibition of Plasmodium falciparum 3D7 in whole red blood cells, using parasite LDH activity as an index of growth. Test compounds present at 2uM.
Assay [2] relates to Plasmodium falciparum. The experiment in a line: GSK_TCMDC: Inhibition of Plasmodium falciparum Dd2 in whole red blood cells, using parasite LDH activity as an index of growth. Test compounds present at 2uM.
Assay [3] deals with HepG2. The experiment in a line: GSK_TCMDC: Percent inhibition of human HepG2 cell line. Test compounds present at 10uM.

Molecules are shown by their SMILES.

On to `CC(C)Sc1nc2c(c(=O)n1CCc1ccccc1)C1(CCCC1)Cc1ccccc1-2`, for which the Inhibition in assay [1] is listed as 100%; in assay [2], 88%; in assay [3], 0%.
Take `CC(=O)Nc1ccc(CN(Cc2ccc(OC(C)(C)C)cc2)Cc2ccc3c(c2)OCCO3)cc1`: the Inhibition is on record as 91% in assay [1], 75% in assay [2] and 7% in assay [3].
In the same order, the values of `Cc1cc(C(=O)CN2C(=O)NC3(CCOc4ccccc43)C2=O)c(C)n1Cc1ccco1` (stereo not drawn) are 93%, 42% and 13%.
For `COc1cc(Nc2nccc(NCC(O)c3ccc(C(F)(F)F)cc3)n2)cc(OC)c1OC` (stereo not drawn), the figures for the Inhibition in assay [1], in assay [2] and in assay [3] were 91%, 14% and 45%, respectively.
With `CO/C(=C\C=C\c1cc2cc(Cl)c(Cl)cc2[nH]1)C(=O)NCCCN1CCN(c2ccncc2)CC1`, the Inhibition in assay [1] came to 98%; in assay [2] it was 96%; in assay [3], 12%.
Turning to `C[C@H]1CN(Cc2cccc(-c3cc(CNC(=O)c4cccc(CN5CCN(CCOc6ccccc6)CC5)c4)ccc3F)c2)CCN1.O=C(O)C(F)(F)F`, the Inhibition is recorded as 91% in assay [1], 88% in assay [2] and 59% in assay [3].
Take `COc1ccc(-c2cccc(NC(=O)c3cccs3)c2)cc1CN1CCCN(C)CC1.O=C(O)C(F)(F)F`: the Inhibition in assay [1] is 100%; in assay [2], 30%; in assay [3], 17%.
On to `CC(=O)Nc1ccc(CNC2Cc3ccc(-c4ccc(Cl)c(Cl)c4)cc3C2)cc1` (stereo not drawn), for which the Inhibition in assay [1] is recorded as 89%; in assay [2], 7%; in assay [3], 49%.
The matching figures for `CN1CCN(CCCN(Cc2ccc(-c3ccc(CNC4CCCC4)cc3)cc2)C(=O)CCC2CCCC2)CC1.O=C(O)C(F)(F)F`: 98%, 96% and 92%.
Turning to `Cl.O=c1cc(NCCCNC2CCOc3c(Cl)cc(Cl)cc32)[nH]c2ccccc12` (stereo not drawn), the Inhibition in assay [1] worked out at 100%; in assay [2], 88%; in assay [3], 0%.
The matching figures for `Cc1cccc2nc(-c3cccc(-c4ccc(NC(=O)Nc5cccc(C#N)c5)cc4)c3)[nH]c12`: 100%, 91% and 50%.
The matching figures for `CN(CCN(C)C(=O)NCc1ccccc1)C(=O)NCc1ccccc1`: 100%, 0% and 2%.
Take `COc1ccc(-c2csc3ncnc(Cl)c23)cc1OC`: the Inhibition in assay [1] worked out at 93%; in assay [2] it was 84%; in assay [3] it was 0%.
In the same order, the values of `Cc1c(C)n(C2CCCCC2)c2ncnc(OC3CCN(CC(=O)N4CCCC4)CC3)c12` are 95%, 59% and 31%.
In the same order, the values of `COc1ccc(-c2ccc(Nc3cccc(S(=O)(=O)CCN4CCC(CCN(C)C)CC4)c3)nc2)cn1` are 100%, 9% and 44%.
The matching figures for `CCCn1c(O)nnc1SCC(=O)Nc1cc(Cl)ccc1Cl`: 88%, 53% and 0%.
For `CCNc1cc(C)nc(Nc2ccc(NS(=O)(=O)c3ccccc3)cc2)n1`, the Inhibition in assay [1] was determined as 100%; in assay [2], 54%; in assay [3] it was 41%.
The matching figures for `c1nc2nc3c(c(Nc4ccc5c(c4)CCC5)n2n1)CCC3`: 87%, 70% and 0%.
The matching figures for `Cc1ccc(C(=O)Nc2ccc(F)c(F)c2F)cc1S(=O)(=O)N1CCCCC1`: 92%, 69% and 3%.
For the compound `CC1CN(c2cc(=O)n(Cc3cccc(NC(=O)Nc4ccc(-c5ccccc5)cc4)c3)cn2)CC(C)N1.O=C(O)C(F)(F)F` (stereo not drawn), the results for the Inhibition in assay [1], in assay [2] and in assay [3] were 100%, 63% and 2%, respectively.
For `CCOC(=O)c1ccc(OCCCCCCOc2ccc(Br)cc2)cc1`, the results for the Inhibition in assay [1], in assay [2] and in assay [3] were 98%, 0% and 12%, respectively.
In the same order, the values of `O=C(NC1CC1)c1cnc(N2CCC(c3ccccc3)CC2)c(Cl)c1.O=C(O)C(F)(F)F` are 94%, 95% and 6%.
On to `Cc1ccc2[nH]c3c(NCCCN(C)C)ncnc3c2c1`, for which the Inhibition turned out to be 99% in assay [1], 0% in assay [2] and 1% in assay [3].
In the same order, the values of `Cc1c(Cn2ncc(N3CCC(N)CC3)c(Cl)c2=O)cccc1NC(=O)Nc1ccc(-c2ccccc2)cc1.O=C(O)C(F)(F)F` are 97%, 43% and 19%.
On to `C[C@H](NC(=O)c1c(OC2CN(C(c3ccccc3)c3ccccc3)C2)c(-c2ccccc2)nc2ccccc12)C1CCCCC1`, for which the Inhibition in assay [1] was 92%; in assay [2], 74%; in assay [3], 0%.
The matching figures for `CC(C)CNC(=O)c1ccnc(-c2ccc(CNC3Cc4ccccc4C3)cc2)c1.O=C(O)C(F)(F)F`: 99%, 29% and 25%.
Take `COc1ccccc1Nc1nc(C)cc(NCc2ccc(-n3ccnc3)cc2)n1`: the Inhibition worked out at 90% in assay [1], 10% in assay [2] and 5% in assay [3].
In the same order, the values of `CN1c2ccccc2Sc2cc(CNCCSCCNCc3ccc4c(c3)Sc3ccccc3N4C)ccc21.Cl` are 84%, 44% and 58%.
The matching figures for `COc1ccc(-c2cccc(NC(=O)c3cccc(Cl)c3)c2)cc1CN1CCCN(C)CC1.O=C(O)C(F)(F)F`: 100%, 99% and 20%.
In the same order, the values of `CCCCN1CCN(Cc2cccc(NC(=O)c3ccc(Cl)c(Cl)c3)c2)CC1.O=C(O)C(F)(F)F` are 88%, 24% and 21%.
For `Oc1c(Cl)cc(Nc2nccc(Nc3ccc(Oc4ccccc4)cc3)n2)cc1Cl`, the Inhibition in assay [1] came to 99%; in assay [2], 26%; in assay [3] it was 8%.
